Data reported in PubChem BioAssay (NCI).
Compounds without any hit were thinned out: in the full panel of roughly 79,000, 15% have a hit. Active and inactive are the calls of the source. No stated cut-off is given here; in the data, active means growth inhibition above about 70%; inactive means the rest.

test: NCI Yeast Anticancer Drug Screen. Data for the bub3 strain (AID 167); conditions: S. cerevisiae bub3 mutant strain, at 50.0 µM, stronger effect = higher value
Procedure: Growth inhibition of yeast strains with defined genetic alterations is measured as a screen for potential anti-cancer activity. Selected strains with alterations in DNA damage repair or cell cycle control were exposed to compounds and growth inhibition was measured relative to vehicle treated controls. The strain used in this assay is bub3

Compound	growth inhibition
Cc1nc2cccc3ccc4cc5ccccc5c1c4c32	25.9% (inactive)
Cc1ccc(C(C)C)cc1OC(=O)NC1CCCCC1	-23.4% (inactive)
O=[N+]([O-])c1ccc(-c2cc3ccccn3c2)cc1	11.8% (inactive)
O=[N+]([O-])c1cc(Cl)c(Cl)c(Cl)c1Cl	7.3% (inactive)
CCOc1ccc(N=Nc2ccc3oc(=O)c(/C(C)=N/NC(=O)CC(=O)Nc4cccc(OC)c4)cc3c2)cc1	-5% (inactive)
N#CNc1c2ccccc2nc2ccccc12	6.5% (inactive)
S=c1[nH]c(=S)c2nnn(-c3ccccc3)c2[nH]1	-47.9% (inactive)
CCCC/C(C)=N/NC(N)=S	-15.9% (inactive)
CC(NC(=O)NC(C)(C)C)c1ccccc1 (stereo not given)	5.2% (inactive)
Clc1ccccc1N=NNc1ccccc1Cl	6.35% (inactive)
CCCC(C)(CCC)OC(=O)Nc1cccc2ccccc12	6.95% (inactive)
NC(=O)N/N=C1\CCn2cccc21	1.1% (inactive)
CN(Cc1cnc2nc(N)nc(N)c2n1)c1ccc(C(=O)NC(CCC(=O)OCc2cc3c(cc2Cl)OCO3)C(=O)OCc2cc3c(cc2Cl)OCO3)cc1 (stereo not given)	-8.6% (inactive)
CCO[Si](OCC)(OCC)c1ccccc1	-14.5% (inactive)
Nc1ncc2c(n1)SCC2	-17.6% (inactive)
NC(=S)c1ccccc1N=Cc1cccs1	53.6% (inactive)
NC1=NS(=O)(=O)Nc2nc(-c3ccc([N+](=O)[O-])cc3)[nH]c21	-38.2% (inactive)
C/C(=C1/N=C(c2cc([N+](=O)[O-])ccc2Cl)N(c2ccc(Br)cc2)C1=O)c1cc2ccccc2oc1=O	9.35% (inactive)
O=C(O)c1ccccc1/C=N\NC1=NCCN1	-13.7% (inactive)
O=c1ccn(C2OC(CO)C(O)C2Cl)c(=O)[nH]1 (stereo not given)	4.9% (inactive)

Compound	growth inhibition
COC(=O)CC(c1ccc(OC)cc1)C(CC(=O)OC)c1ccc(OC)cc1 (stereo not given)	25.9% (inactive)
Cc1ccc2oc(=O)cc(CC(=O)O)c2c1	-10.7% (inactive)
O=C(N=Nc1c(O)[nH]c2ccccc12)C(=O)N=Nc1c(O)[nH]c2ccccc12	7.15% (inactive)
CCOC(=O)C1=NN(c2ccccc2)C(=O)/C1=C\n1c(=S)sc2ccccc21	-11.8% (inactive)
CSc1ccc(NC(=O)Nc2cccc(F)c2)cc1	42.5% (inactive)
CN(C)CC(C(N)=O)C(N)=O	-10.5% (inactive)
O=[N+]([O-])c1ncc(N(CCO)CCO)s1	-18.2% (inactive)
O=C(O)c1cnc2cccc([N+](=O)[O-])c2c1	-22.2% (inactive)
O=C(Oc1c(Cl)c(Cl)c(Cl)c(Cl)c1Cl)Oc1c(Cl)c(Cl)c(Cl)c(Cl)c1Cl	12.8% (inactive)
COC(=O)C1(O)CCC(C)CC1 (stereo not given)	2.1% (inactive)
COc1ccc(/C(=N\NC(=O)NN)C(c2ccc(OC)cc2)C2(O)C(=O)Nc3c(Cl)cc(Cl)cc32)cc1 (stereo not given)	8.6% (inactive)
CCCCB1OB(CCCC)OB(CCCC)O1	7.15% (inactive)
O=C(Cc1nc(-c2ccccc2)cc(=O)n1-c1ccccc1Cl)c1ccncc1	-1.2% (inactive)
CC(=O)NNC(=S)/N=C/C(C(=O)Nc1ccc([N+](=O)[O-])cc1)=C(\C)O	6.5% (inactive)
COC(=O)c1nc(N)nc(C(=O)OC)c1C(=O)c1ccc(Cl)c(Cl)c1	3.2% (inactive)
O=C(O)/C(Br)=C(\Br)c1ccccc1	1.55% (inactive)
Cn1c2c(c(=O)c3c4[nH]c5c(c(=O)c4ccc31)CCCC5)CCCC2	-4.95% (inactive)
CC(O)c1cccc(C(C)(C)O)c1Sc1c(C(C)(C)O)cccc1C(C)(C)O (stereo not given)	6.25% (inactive)
CCOC(=O)c1ccc(NC(C)=O)cc1	-4.45% (inactive)
Cc1ccc2ccccc2c1C(=O)c1ccccc1Cc1cccc2ccccc12	4.55% (inactive)
